This note sets out measurements from PubChem BioAssay (Tox21).

Each structure is given as a SMILES string. Several values for one entry are separate records, joined by “and”; a condition that tells them apart may be missing. Identical values can stand only once. Inconclusive results are not listed. The source holds several records for some structures; these can differ, active in one and inactive in another. Activity calls are given as the source filed them. Unless noted, calls follow the shape of the dose curve; as a rule, active = well fitted curve in the direction sought with a large enough effect in the repeat runs; inconclusive = weak or mixed curves; inactive = no such curve, though single readings can be large; an effect the other way counts as inactive or inconclusive.

Test [1] can be described thus: qHTS assay to identify small molecule agonists of the hypoxia (HIF-1) signaling pathway - cell viability counter screen (AID 1224844; calls by dose curve; also: nearly all actives have a fitted effect of over 50% in size; also: potency is read from the fitted curve at half-maximal effect). Summed up: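 CellTiter-Glo luminescence read-out, 30 min RT, taken in the same wells as the beta-lactamase HRE reporter assay; HRE-bla ME-180 cells, 0.5% dialyzed FBS, 17 hr compound treatment at 37C, 5% CO2.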
A short description of test [2]: qHTS assay to identify small molecule agonists of H2AX (AID 1224845; active = well fitted activation curve with a large enough effect in the signal ratio in the repeat runs, not every such curve was filed as active; the % refers to the signal ratio; also: potency is read from the fitted curve at half-maximal effect). Summed up:
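Wild-type CHO-K1 cells plated overnight, then exposed 3 hr at 37C to compounds at 15 concentrations (0.76% DMSO). Lysed, then HTRF anti-pH2AX(S139)-cryptate/anti-H2AX-d2 detection after 24 hr at room temperature; emissions 665 and 620 nm.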

The nature of test [3]: qHTS assay to identify small molecule agonists of H2AX - cell viability counter screen (AID 1224847; calls by dose curve; also: nearly all actives have a fitted effect of over 30% in size; also: potency is read from the fitted curve at half-maximal effect). Summed up: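 After overnight plating of 1000 CHO-K1 cells per well, a 15-concentration compound series was applied for 3 hr at 37C. Luminescence from CellTiter-Glo, read following 30 min at room temperature, reflected cell viability.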
Background: Quantitative high-throughput screening tests each substance at several concentrations.

The nature of test [4]: qHTS assay to identify small molecule antagonists of the estrogen related receptor (ERR) signaling pathway from Tox21 library (AID 1224848). Also: nearly all actives have a fitted effect of over 50% in size. Also: potency is read from the fitted curve at half-maximal effect. Summed up: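 First, 2,000 ERR cells per well were plated and held 6 h at 37 C/5% CO2. Next, compounds in DMSO were pinned in and left 18 h at 37 C. Finally, ONE-Glo was added and luminescence read after 30 min at room temperature.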
The nature of test [5]: qHTS assay to identify small molecule agonists of the estrogen related receptor (ERR) signaling pathway from Tox21 library (AID 1224849; calls by dose curve; also: nearly all actives have a fitted effect of over 15% in size). The following applies: ERR reporter cell line, ONE-Glo luciferase, 18 h. Summed up: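 Luminescence readout (ONE-Glo, 30 min RT) after 18 h compound exposure at 37 C of NTP-supplied ERR reporter cells; cells were plated 6 h before compound addition by pin tool.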

A short description of test [6]: qHTS RealTime-Glo MT Cell Viability Assay in HepG2 cells - 24 hour (AID 1224867). Also: nearly all actives have a fitted effect of over 50% in size. Summed up:
(§1)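 HepG2 cells (600/well) were dispensed with RealTime-Glo reagents, incubated 5 h at 37 °C, then treated with compounds in DMSO for up to 40 h. Nonlytic NanoLuc luminescence reflecting viable cells was read at each stated time point.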

Test [7] in a line: qHTS RealTime-Glo MT Cell Viability Assay in HEK293 cells - 32 hour (AID 1224868). Also: top concentration of the series differs between compounds; nearly all actives have a fitted effect of over 50% in size. Summed up: (§2)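 HEK293 cells seeded with NanoLuc/prosubstrate reagent, rested 5 h at 37 C, then dosed and kept at 37 C up to 40 h. Nonlytic real-time luminescence from viable cells read at 0, 8, 16, 24, 32 and 40 h.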
The nature of test [8]: A CellTox Green Cytotoxicity Assay to monitor cytotoxicity in HEK293 cells - 0 hour (AID 1224869). Also: nearly all actives have a fitted effect of over 50% in size. The gist of the method:
(§3)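 Read-out: fluorescence of a cell-impermeant cyanine dye staining DNA of dead cells, proportional to cytotoxicity. HEK293, 600 cells/well with reagent, compound (23 nL DMSO) added after 5 h; reads at 0, 8, 16, 24, 32, 40 h.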

Test [9] in a line: qHTS RealTime-Glo MT Cell Viability Assay in HepG2 cells - 40 hour (AID 1224870). Also: nearly all actives have a fitted effect of over 50% in size. Summed up:
(§4)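 HepG2 cells mixed with RealTime-Glo MT reagents (NanoLuc plus cell-permeant prosubstrate) were seeded at 600 cells/well, incubated 5 h at 37 C/5% CO2, then pinned with compounds in DMSO; nonlytic luminescence tracked viability during 40 h treatment.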

Test [10] can be described thus: A CellTox Green Cytotoxicity Assay to monitor cytotoxicity in HEK293 cells - 40 hour (AID 1224871). Also: nearly all actives have a fitted effect of over 45% in size. Also: potency is read from the fitted curve at half-maximal effect. Summed up: as §3
Test [11] can be described thus: qHTS RealTime-Glo MT Cell Viability Assay in HEK293 cells - 16 hour (AID 1224872). Summed up:
as §2

The nature of test [12]: qHTS RealTime-Glo MT Cell Viability Assay in HepG2 cells - 8 hour (AID 1224873). Also: nearly all actives have a fitted effect of over 55% in size. Summed up:
as §4

Test [13] is described as follows: qHTS RealTime-Glo MT Cell Viability Assay in HEK293 cells - 40 hour (AID 1224874). Also: nearly all actives have a fitted effect of over 50% in size. The following applies: RealTime-Glo luminescence; max response: stronger effect = lower value. Summed up:
(§5)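 Luminescence readout at each listed time point; HEK293, 600 cells/well, RealTime-Glo MT reagent added with cells; compounds pinned (23 nL in DMSO) after 5 h at 37 C; continuous culture at 37 C.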

Test [14] in a line: A CellTox Green Cytotoxicity Assay to monitor cytotoxicity in HEK293 cells - 24 hour (AID 1224875). Also: nearly all actives have a fitted effect of over 45% in size. The gist of the method:
as §3

A short description of test [15]: A CellTox Green Cytotoxicity Assay to monitor cytotoxicity in HepG2 cells - 16 hour (AID 1224876). Also: nearly all actives have a fitted effect of over 45% in size. Summed up: (§6)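 HepG2, 600 cells/well premixed w/ CellTox Green; 5 h settle, 37 C/5% CO2; pintool cpd add (DMSO); 37 C, 40 h; fluorescence read at 0, 8, 16, 24, 32, 40 h.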
Test [16] is described as follows: qHTS RealTime-Glo MT Cell Viability Assay in HepG2 cells - 32 hour (AID 1224877). Also: nearly all actives have a fitted effect of over 55% in size. The gist of the method:
as §1

A short description of test [17]: A CellTox Green Cytotoxicity Assay to monitor cytotoxicity in HepG2 cells - 24 hour (AID 1224878). Also: nearly all actives have a fitted effect of over 45% in size. Summed up:
as §6

The nature of test [18]: A CellTox Green Cytotoxicity Assay to monitor cytotoxicity in HepG2 cells - 40 hour (AID 1224879). Also: nearly all actives have a fitted effect of over 40% in size. The gist of the method:
as §6

Test [19] can be described thus: qHTS RealTime-Glo MT Cell Viability Assay in HEK293 cells - 0 hour (AID 1224880). The gist of the method: as §5
[20] abbreviates: at 92.4 µM (top of the series) unless noted.
% is scaled to controls: 0 for no effect and ±100 for the full control effect.

For `COP(=O)(OC)Oc1ccc([N+](=O)[O-])cc1`, the Potency entry in test [1], in [2], in test [3], in test [6], in [7] and in [8] was “inactive” each time. The Potency entry in test [9], in test [10], in test [11], in test [12], in test [14] and in test [15] was “inactive” each time. Further, the Potency result in [16], in test [17], in test [18] and in [19] was “inactive” each time. In addition, the Potency in [4] was 30.6 µM (active). Moreover, in test [5] (setting [20]), the activity change, positive = activation was -54.1% (inactive). Moreover, the max response in [13] was -20.5% (inactive).
With `Cc1ccccc1OP(=O)(Oc1ccccc1C)Oc1ccccc1C`, the Potency entry in [1], in test [2], in test [4], in test [6], in [8] and in test [9] was “inactive” throughout. For the same molecule, the Potency result in [10], in [11], in test [12], in test [14], in [16] and in test [17] was “inactive” throughout. The Potency result in [18] and in test [19] was “inactive” throughout. Moreover, the Potency in test [3] is 90.1 µM (active). Moreover, the activity change, positive = activation in [5] (setting [20]) is -4.53% (inactive).
On to `CC1CN1` (stereo not drawn), for which the Potency result in test [1], in test [2], in test [3], in test [6], in test [7] and in test [8] was “inactive” in each case. Also, the Potency entry in test [9], in test [10], in test [11], in test [12], in test [14] and in test [15] was “inactive” each time. Also, the Potency result in [16], in [17], in [18] and in test [19] was “inactive” each time. In addition, in [13], the max response is 6.11% (inactive).
`CC(Cc1ccc2c(c1)OCO2)NO` (stereo not drawn): the Potency entry in test [1], in [2], in test [3], in test [4], in test [6] and in test [7] was “inactive” each time. In addition, the Potency entry in [8], in test [9], in test [10], in test [11], in test [12] and in test [14] was “inactive” in each case. For the same molecule, the Potency entry in [15], in test [16], in [17], in test [18] and in test [19] was “inactive” throughout. Further, in test [5] (setting [20]), the activity change, positive = activation is -3.14% (inactive). The max response in test [13] is 0.458% (inactive).
As to `CC(C)(C)c1ccc(OP(=O)(Oc2ccccc2)Oc2ccccc2)cc1`, the Potency entry in test [1], in test [2], in test [3], in test [6], in [8] and in test [9] was “inactive” each time. Besides, the Potency result in test [10], in test [12], in test [14], in [16], in test [17] and in test [18] was “inactive” in each case. Also, the Potency result in [19] is “inactive”. The activity change, positive = activation in test [5] (setting [20]) is -31.3% (inactive).
Turning to `C[C@]12C/C(=C/O)C(=O)C[C@@H]1CC[C@@H]1[C@@H]2CC[C@@]2(C)[C@H]1CC[C@]2(C)O`, the Potency was 24.8 µM (active) and 19 µM (active) in [1]; 90.6 µM (active) in test [2]; 34.7 µM (active) and 33.5 µM (active) in test [4]; 49.4 µM (active) and inactive in [10]. Moreover, the Potency entry in test [3], in test [6], in [7], in test [8], in [9] and in test [11] was “inactive” throughout. In addition, the Potency entry in test [12], in [15], in [16], in test [17] and in [19] was “inactive” throughout. For the same molecule, the activity change, positive = activation is -37.2% (inactive) in test [5] (at 42.5 µM (top of the series)) and -61.4% (inactive) in [5] (at 92.4 µM (top of the series)). In addition, the max response in [13] was -17.5% (inactive).
Turning to `Nc1ccc(Cl)cc1C(=O)c1ccccc1F`, the Potency entry in [1], in [2], in test [3], in test [6], in test [7] and in test [8] was “inactive” throughout. The Potency result in test [9], in [10], in test [11], in test [12], in test [14] and in test [16] was “inactive” throughout. For the same molecule, the Potency entry in [19] was “inactive”. The activity change, positive = activation in test [5] (setting [20]) is 7.6% [at 42.5 µM] (inactive). In addition, the max response in [13] was -9.35% (inactive).
